Compound activity from PubChem BioAssay.
This excerpt belongs to a sample that is enriched for hits.
nsP2pro inh: Primary qHTS for inhibitors of NSP2Pro chikungunya virus (CHIKV); Polyprotein P1234 (Chikungunya virus (strain S27-African prototype)), Q8JUX6; FRET peptide cleavage, nsP2pro, fluorescence 1 h; Potency, µM (titrated, usually from 24.9 µM), for inactives: at the highest dose activity change, negative = inhibition, actives largely listed as inhibitors; actives 1.1% (n = 31,000); AID 1964107, 2024; further: nearly all actives have a fitted effect of over 60% in size
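FRET cleavage of 2.5 uM peptide 2 by 150 nM CHIKV protease domain at pH 8.0 (Tris, Tween 20). Compounds at 7 concentrations (up to 25 uM) preincubated 15 min. Fluorescence read after 1 h at room temperature.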
nsP2 cell sec: Secondary cell base assay for inhibitors of NSP2Pro Chikungunya virus (CHIKV); shares compounds with nsP2pro inh; Potency, µM (series often up to 51.1 µM), for inactives: top-dose activity change, negative = inhibition, most hits filed as inhibitors; actives 10% (n = 450); AID 1964100, 2024; cell-based CHIKV nsP2 protease reporter assay; further: nearly all actives have a fitted effect of over 70% in size
CHIKV NSP2 FL: Selectivity profile for inhibitors of NSP2Pro chikungunya virus (CHIKV): Full length NSP2 enzyme counterscreen (CHIKV-NSP2) | Full-length CHIKV NSP2 protease enzymatic counterscreen | AID 1964101, 2024 | Potency, µM (highest dose often 50.7 µM), for inactives: at the highest dose activity change, negative = inhibition, actives largely listed as inhibitors | shares compounds with nsP2pro inh | actives 39% (n = 410); further: nearly all actives have a fitted effect of over 65% in size
Furin counter: Selectivity profile for inhibitors of NSP2Pro chikungunya virus (CHIKV): Human furin counterscreen; shares compounds with nsP2pro inh; actives 6% (n = 410); Potency, µM (highest dose often 50.6 µM), for the others: at the highest dose activity change, negative = inhibition, usual class: inhibitors; Recombinant human furin enzymatic counterscreen, fluorogenic substrate; AID 1964102, 2024
nsP2 NS23 pep: Selectivity profile for inhibitors of NSP2Pro chikungunya virus (CHIKV): Endogenous NS2/3 peptide Counterscreen | shares compounds with nsP2pro inh | Purified CHIKV nsP2 protease, endogenous NS2/3 peptide cleavage | Potency, µM (top dose mostly 51 µM), for the others: at the top dose activity change, negative = inhibition, usual class: inhibitors | actives 34% (n = 410) | AID 1964103, 2024; further: nearly all actives have a fitted effect of over 55% in size
Papain counter: Selectivity profile for inhibitors of NSP2Pro chikungunya virus (CHIKV): Papain Counterscreen; shares compounds with nsP2pro inh; Potency, µM (top dose mostly 51 µM), for the others: at the top dose activity change, negative = inhibition, hits mostly inhibitors; purified papain protease activity, enzymatic inhibition; actives 5% (n = 410)
Target sequence (P00784 whole entry, looked up): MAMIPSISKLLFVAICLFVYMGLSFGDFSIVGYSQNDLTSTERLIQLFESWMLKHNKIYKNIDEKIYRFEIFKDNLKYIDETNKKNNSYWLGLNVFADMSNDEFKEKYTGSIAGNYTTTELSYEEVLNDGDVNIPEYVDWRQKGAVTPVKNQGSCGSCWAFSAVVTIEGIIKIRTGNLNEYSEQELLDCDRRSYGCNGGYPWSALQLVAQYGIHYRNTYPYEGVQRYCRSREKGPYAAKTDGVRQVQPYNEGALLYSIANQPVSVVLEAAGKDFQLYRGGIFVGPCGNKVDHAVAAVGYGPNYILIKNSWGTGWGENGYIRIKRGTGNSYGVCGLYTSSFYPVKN
nsP2pro conf qHTS: Confirmatory qHTS for inhibitors of NSP2Pro chikungunya virus (CHIKV); shares compounds with nsP2pro inh; CHIKV nsP2 protease enzymatic activity, qHTS; Potency, µM (titrated, usually from 25.5 µM), for the others: top-dose activity change, negative = inhibition, actives largely listed as inhibitors; actives 43% (n = 410); AID 1964105, 2024; further: nearly all actives have a fitted effect of over 75% in size
HCV NS3 counter: Selectivity profile for inhibitors of NSP2Pro chikungunya virus (CHIKV): NS34A-HCV Counterscreen | actives 20% (n = 410) | shares compounds with nsP2pro inh | HCV NS3/4A protease biochemical counterscreen | Potency, µM (titrated, usually from 50.9 µM), most hits filed as inhibitors; further: nearly all actives have a fitted effect of over 55% in size
* marks the source's active call; other numbers are inactive results; i = inactive; ? = inconclusive; [ ] = another dose, or the depositor's remark. The call rests on the fitted dose curve. On the % scale 0 is the no-effect control and ±100 the full control effect; potency means the concentration at half of the fitted maximal effect.

SMILES | nsP2pro inh | others
CC(C)(C)NC(=O)N[C@H](C(=O)N1C[C@H]2[C@@H]([C@H]1C(=O)NC(CC1CCC1)C(=O)C(N)=O)C2(C)C)C(C)(C)C (stereo partly drawn) | -16%
CCc1ccc(-c2cc3n(n2)CCCN(C(=O)CCc2cc(Cl)no2)C3)cc1 | 10%
CN(CCc1cnc[nH]1)c1ncnc2ccc(-c3ccc4c(c3)OCO4)cc12 | i
COc1ccccc1N1CCN(C(c2ccccc2)c2nnc(-c3ccccc3Cl)o2)CC1 (stereo not drawn) | -10%
CNc1sc(-c2cccc3ccccc23)nc1C(=O)OC | -4%
CN(CC(=O)O)c1ncnc2ccc(-c3ccc4c(c3)OCO4)cc12 | 5%
O=C(Nc1ncc(Cc2ccc(C(F)(F)F)cc2)s1)c1cn(-c2ccccc2)cn1 | -4%
NCCNc1ccc(NCCN)c2c1C(=O)c1ccncc1C2=O | 40%
CCOc1ccc(CCNC(=O)c2cccc(C(=O)c3ccccc3)c2)cc1OCC | -16%
Cc1cccnc1NCCNC(=O)c1ccc(S(N)(=O)=O)cc1 | -11%
CC(=O)c1ccc(N2CCN(S(=O)(=O)c3ccc4[nH]c(=O)[nH]c4c3)CC2)cc1 | 4%
O=C(Nc1ncc(Cc2ccc(C(F)(F)F)cc2)s1)c1ncc(-c2ccccc2)[nH]1 | 3%
Cc1nc(C2CCN(C(=O)Cc3ccccc3)CCN2C(=O)Cc2ccccc2)n[nH]1 (stereo not drawn) | ? | nsP2 cell sec=1%;CHIKV NSP2 FL=?;Furin counter=-2%;nsP2 NS23 pep=?;Papain counter=-2%;nsP2pro conf qHTS=?;HCV NS3 counter=?
N#Cc1c(-c2ccccc2C(F)(F)F)nc2ccccc2c1NCc1ccc(-c2cccnc2)cc1 | -4%
N[C@@H](CC(=O)N1CCc2c(nc(C(F)(F)F)nc2C(F)(F)F)C1)CN1CC(F)(F)CCC1=O | -12%
O=C(c1ccc(-c2ccco2)cc1)N1CCOC(c2ccccc2)C1 (stereo not drawn) | 7.9µM* | nsP2 cell sec=?;CHIKV NSP2 FL=10µM*;Furin counter=-3%;nsP2 NS23 pep=?;Papain counter=-13%;nsP2pro conf qHTS=9µM*;HCV NS3 counter=i
CCOc1ccc(NC(=O)c2nc(S(=O)(=O)Cc3ccccc3)ncc2Cl)cc1 | 145%
Fc1cc(Nc2nc(-c3ccncc3)nc3ccccc23)ccc1-c1cccc(OC(F)(F)F)c1 | 3%
O=C(NCc1c[nH]c2ncccc12)c1ccccc1Cl | 4%[39.2 µM]
Cn1nc(-c2cccc(F)c2)c(N2CCCC2)c1NC(=O)NCc1ccccc1 | -3%
O=C(NCCC1=CCCCC1)c1c(-c2cncnc2)cc(=O)n2c1CCCC2 | -11%
CCCCCCCCCCCCCC(=O)O | -32%
CCCCc1ccc(NS(=O)(=O)c2ccc(F)cc2)cc1 | -9%
FC(F)(F)c1cccc(CSc2nc3ncc(Br)cc3[nH]2)c1 | i
NNc1ccc(NC(=O)c2cccs2)cn1 | i
SMILES | nsP2pro inh | others
Cc1ccnc(N(C)C(=S)N2CCN(c3cccc(C(F)(F)F)c3)CC2)c1 | -3%
Cc1nn(-c2ccccc2)c2c1C(C)N(C1CCN([S+](=O)([O-])c3ccccc3)CC1)C2=O (stereo not drawn) | i
COc1cc(/C=C/C(=O)O)ccc1O | 13%
C=CCNc1nnc(-c2cccc3ccccc23)o1 | ? | nsP2 cell sec=26%;CHIKV NSP2 FL=23µM*;Furin counter=?;nsP2 NS23 pep=?;Papain counter=-4%;nsP2pro conf qHTS=7.1µM*;HCV NS3 counter=?
CCc1nc(C)sc1C(=O)N1C[C@@H](C(=O)O)[C@H](c2cccc(OC)c2)C1 | 3%
CN(CC1CCCO1)c1ncnc2ccc(-c3ccc4c(c3)OCO4)cc12 (stereo not drawn) | i
CC/C=C\C/C=C\C/C=C\C/C=C\C/C=C\CCCC(=O)O | ? | nsP2 cell sec=13%[100 µM];CHIKV NSP2 FL=6.7µM*;Furin counter=-11%[100 µM];nsP2 NS23 pep=?;Papain counter=33µM*;nsP2pro conf qHTS=8.2µM*;HCV NS3 counter=i
Cc1cccc(NC(=O)CSc2nc3ccccc3nc2N2CCC(C)CC2)c1 | -15%
C=C1C(=O)O[C@@H]2[C@H]1CC(=O)[C@H](C)[C@@](O)(C(=O)/C=C/C)[C@H]2OC(=O)C(C)CC (stereo partly drawn) | ? | nsP2 cell sec=?;CHIKV NSP2 FL=?;Furin counter=5%[33.5 µM];nsP2 NS23 pep=13µM*;Papain counter=-5%[33.5 µM];nsP2pro conf qHTS=?;HCV NS3 counter=i
O=[N+]([O-])c1ccc(/C=C/c2cccc(CO)n2)o1 | -16%
C=C(C(=O)O[C@H]1C/C(C)=C/CC/C(CO)=C/[C@H]2OC(=O)C(=C)[C@H]12)C(O)CO (stereo partly drawn) | 5.4µM* | nsP2 cell sec=?;CHIKV NSP2 FL=10µM*;Furin counter=-4%[33.5 µM];nsP2 NS23 pep=?;Papain counter=-5%[33.5 µM];nsP2pro conf qHTS=4.4µM*;HCV NS3 counter=i
CN(Cc1cccc(N2CCN(C(c3ccccc3)c3ccccc3)CC2)c1)[S+](C)(=O)[O-] | -10%
Cc1ccc(S(=O)(=O)Nc2cnccc2C(=O)Nc2ccncc2)cc1 | i
CC1(C)OC(=O)C=C[C@@]2(C)C1CC(=O)[C@]1(C)C2CC[C@@]2(C)[C@H](c3ccoc3)OC(=O)[C@H]3O[C@]321 (stereo partly drawn) | 3.4µM* | nsP2 cell sec=5%[17.6 µM];CHIKV NSP2 FL=?;Furin counter=6%[17.3 µM];nsP2 NS23 pep=-11%[17.2 µM];Papain counter=-4%[17.2 µM];nsP2pro conf qHTS=-28%[8.62 µM];HCV NS3 counter=i
CNC(=O)O[C@H]1COc2ccc(N3CCN(C4COC4)CC3)cc2[C@@H]1NC(=O)c1ccc(F)cc1 | -18%
CCNC(=O)c1ccc(-c2ccc3ncnc(NCCc4cnc[nH]4)c3c2)o1 | -14%
